Results reported in PubChem BioAssay (NCI).
Compounds without any hit were thinned out: in the full panel of roughly 83,000, 20% have a hit.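 Step 1: grow cells in 96-well plates. Step 2: add test compound at a single concentration. Step 3: incubate 48 h. Step 4: record percent growth.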 Activity calls are given as the source filed them. Rule for the calls: active = growth percent below 10; inactive = the rest.

Test system: HL-60(TB) leukemia
Assay: NCI-60 one-dose screen, 48 h (100 = growth as untreated, 0 = no growth, -100 = all killed)
Details: 10 µM unless noted

| SMILES | growth |
| --- | --- |
| CCN(CCCNc1cc2c(c(N)c1S(=O)(=O)O)C(=O)c1ccccc1C2=O)c1ccccc1 | 84.9% (inactive) |
| COc1ccc(N(c2nc(-c3ccc([N+](=O)[O-])cc3)cs2)C(C)C)cc1 | 90.1% (inactive) |
| CCn1cc(C(=O)O)c(=O)c2cc(F)c(N3CCN(S(=O)(=O)c4ccc(Cl)cc4Cl)CC3)cc21 | -51.7% (active) |
| Cc1cccc2c1O/C(=C\c1ccc([N+](=O)[O-])o1)C2=O | -25.7% (active) |
| COc1cc2cc3c(nc2cc1OC)CCN3Cc1ccc(NC(=O)Nc2ccc(F)cc2F)cc1 | 80.5% (inactive) |
| COc1cc(-c2nccc3[nH]c(-c4cccc5[nH]ccc45)nc23)cc(OC)c1OC | -41.1% (active) |
| O=S1(=O)OC(c2cc(Cl)c(O)c(Br)c2)(c2cc(Cl)c(O)c(Br)c2)c2ccccc21 | 92.4% (inactive) |
| c1ccc2cc(Cn3cc[n+](Cc4ccc5ccccc5c4)c3)ccc2c1 | -33.6% (active) |
| COc1cc(/C=C2\C=C(c3ccccc3)N(CCc3ccccc3)C2=O)cc(OC)c1OC | 80.3% (inactive) |
| CCOC(=O)CCCCCCCCC(=O)OCC | 97.4% (inactive) |
| CC12O[C@H](C[C@@H](OC(=O)CCC(=O)O)[C@H]1O)n1c3ccccc3c3c4c(c5c6ccccc6n2c5c31)C(=O)NC4=O | 66.7% (inactive) |
| C/C(=N\Nc1ccc(Cl)cn1)c1ccc2ccccc2n1 | -15.3% (active) |
| COc1ccc(CN2c3ccccc3CCc3ccccc32)cc1F | -25.7% (active) |
| Cc1ccc(C(=O)NCCCNc2nccc(-n3ccc4cccnc43)n2)cc1 | 105% (inactive) |
| COc1ccc(Cl)cc1Nc1nc(C(F)(F)F)ccc1C(=O)NN | 23.3% (inactive) |
| Cc1nc2ccccc2n1C(=O)C[C@@H]1NC(=S)NC1=O | 101% (inactive) |
| CC[C@H](CC[C@@H](C)[C@H]1CC[C@H]2[C@@H]3CC=C4C[C@@H](OCCc5nn[nH]n5)CC[C@]4(C)[C@H]3CC[C@]12C)C(C)C | 103% (inactive) |
| C#Cc1cccc(NC(=O)Nc2ccccc2NC(=O)CCl)c1 | 16.8% [8.25 µM] (inactive) |
| COc1cccc(/C=C2\SC(=Nc3ccc(NC(C)=O)cc3)NC2=O)c1OC | 101% (inactive) |
| CCN(CC)CCCOCCCNc1cc(OC)cc2cccnc12 | 107% (inactive) |
| Oc1cccc(-c2nc(-c3n[nH]c(=S)n3-c3ccccc3)cc3c2[nH]c2ccccc23)c1 | 4.29% (active) |
| CN(C)CCCN1c2nc3ccccc3cc2Sc2cc3ccccc3nc21 | 43.9% (inactive) |
| CC(C)c1ccc(/C=N/Nc2nc3ccccc3s2)cc1 | 98% (inactive) |
| CCN1CCN(CCCN(C[C@H]2Cc3ccccc3CN2)[C@H]2CCCc3cccnc32)CC1 | 62.8% (inactive) |
| COc1ccc2c(c1OC)CO[C@@H]2[C@H]1c2c(cc3c(c2OC)OCO3)CCN1S(=O)(=O)c1cn(C)cn1 | -0.0238% (active) |
| NC(=O)c1c(Nc2ccccc2)nn2cc(-c3nc4ccccc4s3)c(N)nc12 | 101% (inactive) |
| Nc1ncnc2c1ncn2C1(CO)OCC(O)C(O)C1O (configuration not stated) | 95.9% (inactive) |
